Sampled rows, rich in hits. Any-hit rate of the full collection: about 2.2%.
Mito fusion act: inhibitors of mitochondrial division or activators of mitochondrial fusion; S. cerevisiae fusion-defective mutant growth rescue, CellTiterGlo 48 h; Potency, µM (series often up to 46.1 µM), without a hit: top-dose growth rescue (activation), most hits filed as activators; hit rate 0.23% among 320,000; also: % of control where 0% means no effect; nearly all actives have a fitted effect of over 45% in size
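Read-out: ATP-based luminescence (CellTiterGlo, 10 min ambient) reporting growth of fusion-defective ts yeast after 48 hours at 37C on glycerol/ethanol YPEG medium in the presence of compound.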
ERG-DNA inh: inhibitors of human ERG Ets domain-DNA interaction | P11308 | Potency, µM (titrated, usually from 76.9 µM), without a hit: top-dose FP activity, negative = inhibition, usual class: inhibitors | fluorescence polarization, His-ERG Ets domain / labelled DNA | AID 624246 | hit rate 0.028% among 370,000; active = well fitted inhibition curve with a large enough effect in the polarisation, with a control signal flat; inconclusive = small, poorly fitted or top-dose-only effect, or effect the other way, or a change in a side signal; inactive = no such curve, though single readings can be large or run the other way; the % refers to the polarisation;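 also: polarization taken with two DNA probes labelled with fluorescein and Texas red; % of control where 0% means no effect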
Target sequence (P11308 whole entry, looked up, the tested form may be a part): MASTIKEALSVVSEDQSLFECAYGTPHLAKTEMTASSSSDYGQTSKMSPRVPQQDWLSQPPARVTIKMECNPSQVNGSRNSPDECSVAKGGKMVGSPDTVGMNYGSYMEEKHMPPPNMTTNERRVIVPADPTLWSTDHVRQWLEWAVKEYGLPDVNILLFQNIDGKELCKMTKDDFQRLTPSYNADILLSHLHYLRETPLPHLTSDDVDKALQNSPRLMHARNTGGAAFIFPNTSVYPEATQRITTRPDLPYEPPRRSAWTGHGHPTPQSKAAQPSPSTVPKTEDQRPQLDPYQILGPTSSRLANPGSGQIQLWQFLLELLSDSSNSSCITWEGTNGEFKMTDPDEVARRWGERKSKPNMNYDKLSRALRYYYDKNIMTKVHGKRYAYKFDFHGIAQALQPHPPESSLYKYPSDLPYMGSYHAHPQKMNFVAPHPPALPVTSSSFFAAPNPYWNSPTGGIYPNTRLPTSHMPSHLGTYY
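His-tagged ERG Ets domain (1 uM in the protein solution; 300mM KCl, 50mM Tris-HCl, 1mM EDTA, 1mM DTT, pH 7.5) received compound, then a probe mix of 5 nM fluorescein-DNA and 100nM Texas-615-DNA. Fluorescence polarization was read for both dyes.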
FUS suppressor: FUS proteinopathy suppression in yeast. S. cerevisiae FUS-expressing, growth rescue, OD600, 24 h. Potency, µM (doses to about 76.6 µM), usual class: activators. hit rate 0.24% among 390,000. AID 1347120;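 also: plate controls were DMSO vehicle for no effect and reference control for full effect; nearly all actives have a fitted effect of over 55% in size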
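Cultures pregrown in 2.5% raffinose medium are shifted to minimal medium containing 2% galactose to express toxic FUS. Compounds are tested at several concentrations. After 24hr at 30C, growth is quantified at 600 nm absorbance.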
TDP-43 yeast inh: TDP-43 toxicity inhibition in yeast; TDP-43 expressing yeast growth rescue, BacTiter-Glo, 24 h; Potency, µM (highest dose often 46.1 µM), without a hit: at the highest dose growth rescue (activation), most hits filed as activators; hit rate 1.8% among 410,000; AID 652104; also: % of control where 0% means no effect; nearly all actives have a fitted effect of over 50% in size
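Galactose-induced TDP-43 yeast, OD600=0.02, compound pinned; 24 hr, 30 deg C; BacTiter-Glo luminescence for growth. Inhibitors of TDP-43 toxicity read as activators.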
aSyn yeast inh: rescues yeast growth from alpha-synuclein toxicity; Potency, µM (top dose mostly 46.1 µM), for inactives: top-dose growth rescue (activation), usual class: activators; hit rate 0.14% among 370,000; Yeast expressing alpha-synuclein, growth rescue, BacTiter-Glo, 24 h; AID 652106; also: % of control where 0% means no effect; nearly all actives have a fitted effect of over 65% in size
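Galactose-induced alpha-syn yeast (OD600=0.02, raffinose-pregrown) + pinned cpd, 24 hr, 30 deg C; growth by BacTiter-Glo luminescence. Growth restoration scores as activation.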
Abeta rescue: A-beta toxicity reversal in yeast; yeast expressing A-beta42, growth rescue, OD600, 48 h; response scale: 0% DMSO, 100% iron-clioquinol control; Potency, µM (highest dose often 46.1 µM), hits mostly activators; hit rate 0.063% among 410,000; also: nearly all actives have a fitted effect of over 55% in size
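Yeast A-beta toxicity model in growth medium with pinned compounds, 48 h at 30 C; growth read as absorbance at 600 nm. Normalized to FeCl3/clioquinol equimolar mix (positive) and DMSO (negative).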
Active calls of the source: *; i = inactive; ? = inconclusive; / = no result given; ! = not active in a repeat; [ ] = dose if it differs, or a comment. Unless noted, calls follow the shape of the dose curve; as a rule, active = well fitted curve in the direction sought with a large enough effect; inconclusive = small, poorly fitted or top-dose-only effect, or another doubt; inactive = no such curve, though single readings can be large; an effect the other way counts as inactive or inconclusive. Potency is read from the fitted curve at half-maximal effect.

SMILES | Mito fusion act | ERG-DNA inh | FUS suppressor | TDP-43 yeast inh | aSyn yeast inh | Abeta rescue
Cc1nc2ccc(NC(=O)COc3cccc(F)c3)cc2s1 | -2.8% | 18.4% | i | 20µM* | -51.2% | i
CC1(C(=O)OCC(=O)NCc2ccc(Cl)cc2)CC1(Cl)Cl (configuration not stated) | / | 6.2% | / | 14.1µM* | 10.5% | i
COC(=O)c1ccc(OCC(=O)c2ccccc2OC)cc1 | 5.1% | -1.0% | i | 11.2µM* | -0.3% | i
O=C(NCc1ccc(C(F)(F)F)cc1)c1ccc(-c2ccc(F)c(F)c2)c2ccoc12 | / | / | i | -3.4% | 9.0% | i
N/C(=N\OC(=O)COc1ccc(Cl)cc1Cl)c1ccncc1 | ? | 5.8% | i | ? | ? | i
Cc1ccc(C)c(N2CCN(C(=O)CN3CCSc4ccccc43)CC2)c1 | / | -11.0% | i | 25.1µM* | ? | ?
CC1Oc2ccccc2N(Cc2ccccc2Cl)C1=O (configuration not stated) | 17.0% | -0.3% | i | 19.3% | 9.0% | i
CC1CCN(C(=O)CCn2c(=O)oc3ccc(Cl)cc32)CC1 | / | / | i | 14.4% | 9.7% | i
S=C(NCCc1ccccc1)Nc1ccc(N2CCCCC2)cc1 | -44.3% | 3.5% | i | 29.6% | -9.1% | 8.91µM*
C=CCNc1nc(N)c([N+](=O)[O-])c(Nc2ccccc2OC)n1 | -39.8% | 3.0% | i | 15.8µM* | 6.0% | i
COc1ccccc1CNC(=O)COc1ccc(C)cc1 | -5.1% | 2.8% | i | 11.2µM* | 23.2% | i
N/C(=N\OC(=O)c1ccccc1Cl)c1ccccn1 | -2.5% | -2.3% | i | -27.4% | -27.3% | i
CCc1cc2ccc(C)cc2nc1SCC(=O)N1CCN(C(=O)c2ccco2)CC1 | 13.5% | 12.6% | / | 14.1µM* | 3.8% | i
C=CCc1cccc(CNc2ccc(Br)cc2)c1O | -5.7% | 5.7% | i | 22.4µM* | 17.2% | i
CCOc1ccc(C(=O)Nc2ccc3c(c2)OCCO3)cc1Br | / | 3.7% | i | 17.8µM* | / | i
CC1(c2nnc(-c3ccc(Cl)cc3)o2)CC(c2cccc(Cl)c2)=NO1 (configuration not stated) | 10.9% | 14.1% | i | 23.8% | 1.4% | i
COC(=O)N[C@@H]1C[C@H]2[C@@H]3CC[C@H]4C[C@@H](OC)CC[C@]4(C)[C@H]3CC[C@@]12C | -18.4% | 3.6% | i | 28.2µM* | -18.3% | i
COc1ccc(-c2csc(C(C)(O)c3ccc(OC)cc3)n2)cc1 (configuration not stated) | / | / | i | 0.0% | 6.31µM* | ?
Fc1ccccc1N1CCN(c2nc(-c3cccs3)nc3ccccc23)CC1 | 4.9% | -2.8% | i | 14.1µM* | 4.4% | i
CCC(=O)N1CCc2cc(CNS(=O)(=O)c3ccc(C(C)C)cc3)ccc21 | / | 1.0% | i | 20µM* | / | i
Cc1ccccc1C(=O)Nc1ccc2nc(Nc3cccc(C(F)(F)F)c3)cc(C)c2c1 | / | -1.8% | i | 17.8µM* | / | i
COc1ccc([C@H]2Cc3cc(O)cc(O)c3C(=O)O2)cc1O | / | 11.2% | i | 15.6% | 7.7% | i
Cc1cc(C)cc(-n2nnc(C(=O)NCc3ccc4c(c3)OCO4)c2N)c1 | 14.5% | 9.4% | i | ? | 10.4% | i
Cc1occc1C(=O)N1CCN(c2ccc(Cl)cc2)CC1 | 4.0% | 1.1% | i | 10µM* | 7.1% | i
CC(C)c1ccc2oc(-c3cc(N)ccc3O)nc2c1 | -17.0% | 11.7% | i | 20µM* | -10.7% | i
SMILES | Mito fusion act | ERG-DNA inh | FUS suppressor | TDP-43 yeast inh | aSyn yeast inh | Abeta rescue
Cc1ccc(C)c(CN2C(=O)c3ccccc3S(=O)c3ccc(C(=O)N4CCN(c5cccc(Cl)c5)CC4)cc32)c1 (configuration not stated) | / | 0.1% | 10µM* | -29.7% | / | i
c1cnc(SCCOc2cccc3ccccc23)nc1 | 15.4% | -5.2% | i | 11.2µM* | -4.7% | i
COc1ccc(/C=C(\C#N)C(=O)NCc2ccccc2)cc1O | 4.7% | 5.5% | i | 11.1% | 23.7% | i
COc1ccc(-c2cn3nc(SCC(=O)Nc4ccccc4F)ccc3n2)cc1 | / | -1.5% | i | 0.0%[9.22 µM] | / | i
COc1cccc(C(=O)Nc2ccc(-n3nncc3-c3ccccc3)cc2)c1 | 0.7% | -9.8% | ? | 35.5µM* | / | i
Cn1c(SCC(=O)N2CCCc3ccccc32)nnc1-c1c[nH]c2ccccc12 | -1.0% | -0.8% | i | 9.0% | -16.1% | i
Cc1c(Cl)cccc1NC(=O)c1ccc2c(c1)CCN2S(=O)(=O)c1ccccc1 | / | 0.7% | i | 17.1% | / | i
CCN(CCCNC(=O)c1cc2cc3ccc(OC)cc3nc2s1)c1ccccc1 | -15.3% | -9.1% | i | -7.7% | / | i
O=[N+]([O-])c1ccc(NC(=S)N2CCc3ccccc3C2)cc1 | ? | -5.5% | / | 25.1µM* | ? | i
COc1ccccc1-c1cc(C(F)(F)F)nc(N2CCN(c3ccccc3)CC2)n1 | 0.4% | -6.5% | i | 19.8% | -7.3% | i
O=C(CSc1nnc(-c2ccc(F)cc2)o1)N1CCCc2ccccc21 | / | 3.7% | i | 20µM* | / | i
CCCCCN1CCCCC(NC(=O)c2cccc(F)c2)C1=O (configuration not stated) | / | / | i | / | / | /
CCCCCC[C@@H](CCCc1ccccc1OC)CN(CCCC)S(C)(=O)=O | / | / | i | / | / | /
CC(C)Oc1ccc2c(=O)c(-c3ccccc3)coc2c1 | 25.1µM*! | 13.7% | i | ? | 12.2% | i
O=C1c2ccc([N+](=O)[O-])cc2C(=O)N1c1ccc([N+](=O)[O-])cn1 | / | 4.8% | i | -9.8% | 1.3% | i
N#Cc1c(N2CCSCC2)nsc1-c1ccccc1Cl | -19.5% | -0.3% | i | 10µM* | -13.8% | i
COc1ccc(NC(=O)c2cc(=O)c3cc(C)cc(C)c3o2)cc1 | / | 0.6% | i | 17.2% | / | i
O=C(O)c1ccccc1Nc1ccccc1 | 23.1µM*! | -16.0% | i | -36.8% | -0.4% | i
CCCCC(=O)NNC(=S)NC(=O)c1ccc(C)cc1 | -21.3% | -7.0% | i | -74.9% | 3.55µM* | i
CCc1nc(SCc2cc(Cl)ccc2OC)n[nH]1 | 17.2% | -6.9% | i | ? | 15.8µM* | i
Cc1ccc(S(=O)(=O)N(C(=O)c2ccncc2)c2ccc3oc4c(c3c2)CCCC4)cc1[N+](=O)[O-] | 17.8µM* | 7.5% | i | ? | 5.4% | i

Screening results as filed in PubChem.
